# The full data set covers some 8,800 targets. This sample favours those with a hit. About 0.5% of all pairs of compound and target were hits. A number with no mark means an inactive call.
# Assays:
# Assay in all cases: log2 fold change, soluble protein after heating vs DMSO (PISA); higher = thermal stabilisation; K562 lysate, 10 uM; active = over 0.2 and 3.5 SD of the protein, either way, in both replicates (recomputed)
# [1] = compound: CC[C@@H]1C(=O)N(C)c2cnc(Nc3ccc(C(=O)NC4CCN(C)CC4)cc3OC)nc2N1C1CCCC1
# Summary of the method: (§1)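 Soluble protein was defined as the supernatant remaining after 21,000xg for 90 min, following pooling of heated aliquots and adjustment to 0.5% NP-40 at 4°C. Before that, crude K562 extract at 1 mg/mL protein in PBS pH 7.4 with 1 mM MgCl2 was treated with 10 μM compound for 30 min and heated for 3 min across 48°C-58°C. Quantification used TMTpro 16plex LC-MS/MS with channel sums equalised, and values are log-two fold changes in thermal stability relative to solvent controls from duplicates.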
# [2] = compound: CN1CCN(CCOc2cc(OC3CCOCC3)c3c(Nc4c(Cl)ccc5c4OCO5)ncnc3c2)CC1 [saracatinib]
# Summary of the method: as §1
# [3] = compound: CNC(=O)C1=CC=CC=C1NC2=NC(=NC=C2Cl)NC3=C(C=C(C=C3)N4CCOCC4)OC
# Summary of the method: as §1
# [4] = compound: CNc1nc(-c2ccc3c(N)n[nH]c3c2)cc(N2C[C@@H](C(=O)NC3CCCCC3)CC[C@H]2C)n1
# Summary of the method: as §1
# [5] = compound: COC(=O)N[C@@H](C)CNc1nccc(-c2cn(C(C)C)nc2-c2cc(Cl)cc(NS(C)(=O)=O)c2F)n1 [encorafenib]
# Summary of the method: as §1
# [6] = compound: COC(=O)[C@H](CCSC)NC(=O)C1=C(C=C(C=C1)NC[C@H](CS)N)C2=CC=CC=C2
# Summary of the method: as §1
# [7] = compound: CCCS(=O)(=O)Nc1ccc(F)c(C(=O)c2c[nH]c3ncc(Cl)cc23)c1F
# Summary of the method: as §1
# [8] = compound: CC[C@@H]1C(=O)N(C)c2cnc(Nc3ccc(C(=O)N[C@H]4CC[C@H](N5CCN(CC6CC6)CC5)CC4)cc3OC)nc2N1C(C)C [volasertib]
# Summary of the method: as §1
# [9] = compound: CCn1c(C(=O)N(C2CC2)C2CC2)cc2c3c(ncn3C)c(Nc3cc(C)n(C)n3)nc21
# Summary of the method: as §1
# [10] = compound: CCn1cc(-c2ccnc3[nH]c(-c4cccc(CN(C)C)c4)cc23)c(-c2ccc(NC(=O)N(C)C)cc2)n1
# Summary of the method: as §1
# [11] = compound: CN1CCC(CNc2ccc3ncc(-c4cccc(OC(F)(F)F)c4)n3n2)CC1
# Summary of the method: as §1
# [12] = compound: CN1CC[C@H](c2c(O)cc(O)c3c(=O)cc(-c4ccccc4Cl)oc23)[C@H](O)C1 [alvocidib]
# Summary of the method: as §1
# [13] = compound: CN1CCc2c(c3ccccc3n2Cc2ccc(C(=O)NO)cc2)C1 [Tubastatin A]
# Summary of the method: as §1
# [14] = compound: COc1cc(Nc2ncc3c(n2)-c2ccc(Cl)cc2C(c2c(F)cccc2OC)=NC3)ccc1C(=O)O [alisertib]
# Summary of the method: as §1
# [15] = compound: COc1cc2nc(-c3cc(F)ccc3O)nc(N[C@@H]3CNC[C@H]3C(C)(C)O)c2cc1OC
# Summary of the method: as §1
# [16] = compound: COc1cc2ncnc(Nc3ccc(F)c(Cl)c3)c2cc1OCCCN1CCOCC1 [gefitinib]
# Summary of the method: as §1
# [17] = compound: CCN(CCCOc1ccc2c(Nc3cc(CC(=O)Nc4cccc(F)c4)[nH]n3)ncnc2c1)CCOP(=O)(O)O [barasertib]
# Summary of the method: as §1
# [18] = compound: CN1CCN(c2nc(C3=C(c4c[nH]c5ccccc45)C(=O)NC3=O)c3ccccc3n2)CC1 [sotrastaurin]
# Summary of the method: as §1
# [19] = compound: CCCS(=O)(=O)Nc1ccc(F)c(C(=O)c2c[nH]c3ncc(-c4ccc(Cl)cc4)cc23)c1F [vemurafenib]
# Summary of the method: as §1
# [20] = compound: CNC(=O)c1ccc(Nc2ncc(C(F)(F)F)c(NCc3nccnc3N(C)S(C)(=O)=O)n2)cc1 [defactinib]
# Summary of the method: as §1
# Sequence of UniProt P04350 (P04350 whole entry, looked up): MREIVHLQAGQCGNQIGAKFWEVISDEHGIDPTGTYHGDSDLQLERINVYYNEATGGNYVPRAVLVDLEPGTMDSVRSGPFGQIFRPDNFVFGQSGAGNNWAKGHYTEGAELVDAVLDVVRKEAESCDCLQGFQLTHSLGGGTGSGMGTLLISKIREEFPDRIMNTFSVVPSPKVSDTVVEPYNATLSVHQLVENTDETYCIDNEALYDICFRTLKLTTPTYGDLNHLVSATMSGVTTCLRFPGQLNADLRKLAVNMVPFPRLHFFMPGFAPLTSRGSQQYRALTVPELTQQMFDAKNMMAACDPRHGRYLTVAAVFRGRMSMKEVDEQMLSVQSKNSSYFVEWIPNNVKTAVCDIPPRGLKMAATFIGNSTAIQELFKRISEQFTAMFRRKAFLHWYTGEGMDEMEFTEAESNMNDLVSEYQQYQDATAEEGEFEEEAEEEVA
# Sequence of UniProt Q6P9G4 (Q6P9G4 whole entry, looked up): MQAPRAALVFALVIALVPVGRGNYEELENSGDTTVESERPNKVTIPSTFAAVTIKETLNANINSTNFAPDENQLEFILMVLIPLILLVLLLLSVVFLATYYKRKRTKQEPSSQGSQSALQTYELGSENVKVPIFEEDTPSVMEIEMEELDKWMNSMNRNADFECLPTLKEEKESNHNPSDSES
# Sequence of UniProt P15923 (P15923 whole entry, looked up): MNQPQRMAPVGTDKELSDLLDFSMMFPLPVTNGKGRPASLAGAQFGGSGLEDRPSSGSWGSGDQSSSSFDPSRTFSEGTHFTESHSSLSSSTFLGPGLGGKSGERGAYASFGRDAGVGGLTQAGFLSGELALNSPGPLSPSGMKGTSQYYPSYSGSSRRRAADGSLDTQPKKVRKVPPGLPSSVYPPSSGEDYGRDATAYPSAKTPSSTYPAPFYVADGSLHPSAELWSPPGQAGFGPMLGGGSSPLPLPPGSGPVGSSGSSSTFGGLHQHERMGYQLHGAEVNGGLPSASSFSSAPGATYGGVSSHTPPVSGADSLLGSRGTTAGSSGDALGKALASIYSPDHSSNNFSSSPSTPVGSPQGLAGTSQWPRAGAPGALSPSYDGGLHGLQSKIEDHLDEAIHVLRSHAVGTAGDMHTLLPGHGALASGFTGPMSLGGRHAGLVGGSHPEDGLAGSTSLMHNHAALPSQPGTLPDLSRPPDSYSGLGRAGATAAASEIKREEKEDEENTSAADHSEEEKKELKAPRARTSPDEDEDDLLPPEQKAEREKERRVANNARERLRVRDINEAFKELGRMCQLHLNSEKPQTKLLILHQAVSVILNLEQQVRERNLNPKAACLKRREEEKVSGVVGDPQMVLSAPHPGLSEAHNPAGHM
# Sequence of UniProt Q8TD43 (Q8TD43 whole entry, looked up): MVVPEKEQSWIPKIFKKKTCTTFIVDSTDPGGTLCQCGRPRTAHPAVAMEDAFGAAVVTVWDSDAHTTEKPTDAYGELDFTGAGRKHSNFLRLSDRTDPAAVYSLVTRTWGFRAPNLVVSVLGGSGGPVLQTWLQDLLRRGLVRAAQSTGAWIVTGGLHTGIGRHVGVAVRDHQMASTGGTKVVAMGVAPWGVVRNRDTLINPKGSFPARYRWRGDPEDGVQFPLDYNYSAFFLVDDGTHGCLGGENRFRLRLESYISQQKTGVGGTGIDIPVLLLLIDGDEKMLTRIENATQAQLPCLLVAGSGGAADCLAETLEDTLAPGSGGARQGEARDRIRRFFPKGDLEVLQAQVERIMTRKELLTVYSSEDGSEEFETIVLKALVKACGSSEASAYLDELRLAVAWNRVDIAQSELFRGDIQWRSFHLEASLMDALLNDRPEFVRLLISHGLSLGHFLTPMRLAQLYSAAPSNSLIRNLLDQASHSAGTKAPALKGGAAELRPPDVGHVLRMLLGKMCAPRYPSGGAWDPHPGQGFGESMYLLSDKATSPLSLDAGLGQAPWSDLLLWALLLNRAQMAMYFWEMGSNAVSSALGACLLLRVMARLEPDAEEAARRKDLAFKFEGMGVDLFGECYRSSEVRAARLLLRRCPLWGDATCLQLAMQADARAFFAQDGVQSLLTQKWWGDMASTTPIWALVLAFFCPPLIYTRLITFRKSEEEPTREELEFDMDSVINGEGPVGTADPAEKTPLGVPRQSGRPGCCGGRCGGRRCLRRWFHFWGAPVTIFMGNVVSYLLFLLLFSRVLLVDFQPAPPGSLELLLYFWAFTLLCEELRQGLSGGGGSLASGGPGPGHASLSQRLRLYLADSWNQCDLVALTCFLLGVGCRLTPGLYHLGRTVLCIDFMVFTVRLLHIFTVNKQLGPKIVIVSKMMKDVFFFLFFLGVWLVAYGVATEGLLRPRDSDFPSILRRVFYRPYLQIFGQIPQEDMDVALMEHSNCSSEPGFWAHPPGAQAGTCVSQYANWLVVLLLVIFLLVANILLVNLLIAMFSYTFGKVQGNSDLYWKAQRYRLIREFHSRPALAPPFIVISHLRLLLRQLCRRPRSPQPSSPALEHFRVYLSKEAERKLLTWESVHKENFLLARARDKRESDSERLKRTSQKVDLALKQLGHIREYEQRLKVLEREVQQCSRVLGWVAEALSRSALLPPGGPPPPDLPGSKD
# Sequence of UniProt Q9NNW7 (Q9NNW7 whole entry, looked up): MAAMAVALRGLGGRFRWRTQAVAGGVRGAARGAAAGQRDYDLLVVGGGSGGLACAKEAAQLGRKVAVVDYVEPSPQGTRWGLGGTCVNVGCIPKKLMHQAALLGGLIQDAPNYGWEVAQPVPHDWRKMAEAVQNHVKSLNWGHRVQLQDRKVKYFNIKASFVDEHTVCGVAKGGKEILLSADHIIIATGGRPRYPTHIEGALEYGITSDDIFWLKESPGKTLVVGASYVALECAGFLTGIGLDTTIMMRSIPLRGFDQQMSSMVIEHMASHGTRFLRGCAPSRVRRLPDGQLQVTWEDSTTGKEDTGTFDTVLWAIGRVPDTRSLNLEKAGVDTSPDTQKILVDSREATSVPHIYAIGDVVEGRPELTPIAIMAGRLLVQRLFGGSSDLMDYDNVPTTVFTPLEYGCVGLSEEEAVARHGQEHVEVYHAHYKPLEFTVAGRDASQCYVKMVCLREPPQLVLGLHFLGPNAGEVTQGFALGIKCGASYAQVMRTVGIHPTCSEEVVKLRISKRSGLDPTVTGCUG
# Sequence of UniProt Q04726 (Q04726 whole entry, looked up): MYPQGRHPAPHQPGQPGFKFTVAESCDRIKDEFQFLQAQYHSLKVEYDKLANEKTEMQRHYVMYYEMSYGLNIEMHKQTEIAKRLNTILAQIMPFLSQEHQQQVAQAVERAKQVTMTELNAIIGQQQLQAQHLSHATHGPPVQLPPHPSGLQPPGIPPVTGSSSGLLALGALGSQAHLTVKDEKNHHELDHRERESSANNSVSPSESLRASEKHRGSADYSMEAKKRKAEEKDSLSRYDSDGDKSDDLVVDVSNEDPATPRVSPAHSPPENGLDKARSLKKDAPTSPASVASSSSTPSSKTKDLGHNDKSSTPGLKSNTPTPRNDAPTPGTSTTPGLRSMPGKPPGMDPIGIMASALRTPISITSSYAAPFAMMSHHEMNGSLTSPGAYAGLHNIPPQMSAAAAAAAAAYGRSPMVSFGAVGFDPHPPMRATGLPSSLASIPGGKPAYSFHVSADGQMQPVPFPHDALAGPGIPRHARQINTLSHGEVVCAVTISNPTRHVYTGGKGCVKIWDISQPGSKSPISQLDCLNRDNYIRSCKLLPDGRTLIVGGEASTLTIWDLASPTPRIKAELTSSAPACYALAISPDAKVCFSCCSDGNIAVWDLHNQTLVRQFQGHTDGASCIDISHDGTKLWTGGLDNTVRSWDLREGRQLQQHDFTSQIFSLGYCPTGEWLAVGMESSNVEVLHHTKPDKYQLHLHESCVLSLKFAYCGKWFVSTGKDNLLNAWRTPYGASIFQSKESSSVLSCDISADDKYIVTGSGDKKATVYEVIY
# Sequence of UniProt P62328 (P62328 whole entry, looked up): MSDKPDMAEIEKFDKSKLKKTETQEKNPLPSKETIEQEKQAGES
# Sequence of UniProt P36897 (P36897 whole entry, looked up): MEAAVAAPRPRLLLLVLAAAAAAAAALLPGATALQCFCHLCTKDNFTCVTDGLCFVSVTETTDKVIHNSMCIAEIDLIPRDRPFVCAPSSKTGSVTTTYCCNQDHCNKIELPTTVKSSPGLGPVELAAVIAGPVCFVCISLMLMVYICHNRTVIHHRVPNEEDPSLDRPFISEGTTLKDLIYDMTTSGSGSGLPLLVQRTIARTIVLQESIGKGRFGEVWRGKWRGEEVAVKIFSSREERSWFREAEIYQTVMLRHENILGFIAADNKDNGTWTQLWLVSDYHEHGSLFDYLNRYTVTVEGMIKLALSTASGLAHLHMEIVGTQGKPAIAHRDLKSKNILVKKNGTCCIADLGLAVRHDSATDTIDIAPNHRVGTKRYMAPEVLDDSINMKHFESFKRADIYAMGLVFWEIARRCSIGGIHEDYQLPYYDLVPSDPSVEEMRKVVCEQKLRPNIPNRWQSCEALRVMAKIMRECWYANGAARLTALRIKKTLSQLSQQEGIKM
# Sequence of UniProt Q9BRN9 (Q9BRN9 whole entry, looked up): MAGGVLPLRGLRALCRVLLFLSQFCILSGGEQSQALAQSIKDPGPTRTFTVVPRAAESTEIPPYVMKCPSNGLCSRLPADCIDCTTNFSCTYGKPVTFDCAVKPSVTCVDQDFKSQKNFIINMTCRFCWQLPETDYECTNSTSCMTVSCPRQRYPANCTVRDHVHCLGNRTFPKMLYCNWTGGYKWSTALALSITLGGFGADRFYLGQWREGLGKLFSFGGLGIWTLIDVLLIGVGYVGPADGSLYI
# Sequence of UniProt P0C1Z6 (P0C1Z6 whole entry, looked up): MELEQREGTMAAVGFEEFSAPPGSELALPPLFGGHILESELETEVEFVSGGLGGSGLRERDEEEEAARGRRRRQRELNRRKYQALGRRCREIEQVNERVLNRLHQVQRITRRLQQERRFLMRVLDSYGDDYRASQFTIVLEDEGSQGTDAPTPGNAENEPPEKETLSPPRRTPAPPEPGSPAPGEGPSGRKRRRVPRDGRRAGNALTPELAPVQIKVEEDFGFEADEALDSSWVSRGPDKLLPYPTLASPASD
Target,log2 fold change [1],log2 fold change [2],log2 fold change [3],log2 fold change [4],log2 fold change [5],log2 fold change [6],log2 fold change [7],log2 fold change [8],log2 fold change [9],log2 fold change [10],log2 fold change [11],log2 fold change [12],log2 fold change [13],log2 fold change [14],log2 fold change [15],log2 fold change [16],log2 fold change [17],log2 fold change [18],log2 fold change [19],log2 fold change [20]
TGFBR1 isoform 2 (UniProt P36897),-0.005,1.04 (active),0.156,-0.004,-0.017,0.077,,,,,,,,,,,,,,
U2AF1L5 (UniProt P0DN76),0.027,-0.007,-0.044,-0.023,-0.101,0.096,-0.013,-0.036,0.015,-1.21 (active),0.389,-0.58,-0.193,-0.045,-0.013,-0.061,,,,
TXNRD2 isoform 3 (UniProt Q9NNW7),,,0.194,,,,,,-0.081,,,,0.072,,,,,,,
TUBB4A (UniProt P04350),0.045,-0.033,-0.029,0.051,-0.027,0.112,0.036,0.104,0.02,-0.09,0,-0.006,-0.113,0.021,-0.002,0.101,-0.006,-0.007,,
TCF3 isoform 2 (UniProt P15923),,,0.214,,,,,,0.065,,,,0.055,,,,,0.043,,
TFPT (UniProt P0C1Z6),,0.005,-0.041,0.381 (active),,,-0.019,0.015,,,,,,,0.027,,0.148,,,
TCF20 (UniProt Q9UGU0),,0.038,0.01,0.615 (active),,,-0.106,0.006,,-0.02,-0.031,-0.017,,,0.167,,0.084,0.086,,
TMEM154 (UniProt Q6P9G4),0.022,-0.036,,-0.099,-0.015,0.023,,,-0.08,,,,0.063,,,,,0.116,,
TLE3 isoform 5 (UniProt Q04726),0.026,0.049,0.004,0.011,-0.02,0.002,0.037,-0.025,0.034,0.101,0.178,-0.153,-0.06,0,0.008,0.009,-0.176,0.015,,
UCP2 (UniProt P55851),,,,,,,,,-0.024,,,,0.182,0.033,,0.045,,-0.001,0.09,0.096
TM2D3 (UniProt Q9BRN9),-0.079,,0.008,,-0.116,-0.116,,,0.199,-0.934 (active),0.444,-0.291,-0.125,,,,-0.105,,,
TTLL12 (UniProt V9GY16),0.227,,0.077,,-0.174,0.146,,,-0.465,-0.393,0.133,0.003,0.177,,,,0.102,-0.175,0.261,-0.095
TUBA4A (UniProt C9JQ00),,,,,,,,,,0,-0.045,0.074,,,,,0.267,,,
TNIK isoform 5 (UniProt Q9UKE5),,0.022,,-0.04,,,-0.118,-0.087,-0.059,-0.051,-0.065,0.012,-0.015,,0.214,,0.021,0.034,,
TNFAIP3 (UniProt P21580),-0.412,0.029,0.022,-0.009,0.276 (active),0.228,0.004,-0.063,0.051,-0.009,0.017,0.005,-0.076,0.002,0.031,-0.028,-0.015,-0.006,,
TEDC1 (UniProt Q86SX3),0.106,-0.02,0.038,0.051,0.094,0.047,0.103,-0.041,0.019,,,,-0.254,-0.019,-0.008,0.047,,-0.037,,
TENM4 (UniProt Q6N022),,,,,,,-0.205,-0.069,,0.534 (active),-0.257,0.03,,,0.024,,0.104,0,,
TMEM132A isoform 2 (UniProt Q24JP5),-0.078,,-0.097,,-0.064,-0.042,0.239,-0.144,0.028,0.055,0.3,-0.381,0.136,,1.16 (active),,,0.044,,
TMPO isoform 2 (UniProt P42167),0.075,0.044,,0.186,-0.113,-0.14,,,,,,,,,,,0.185,,0.08,0.058
TLK2 isoform 3 (UniProt Q86UE8),,,,,,,,,,0.104,-0.036,0.007,,,,,,,,
TJP1 (UniProt H0Y3R8),,,,,,,,,,0.048,-0.16,0.079,,,,,,,,
TRAF7 (UniProt Q6Q0C0),0.053,0.132,,0.025,0.015,-0.11,,,0.012,-0.065,0.191,0.058,-0.008,-0.05,,-0.099,,-0.044,-0.07,0.141
TRPM4 (UniProt Q8TD43),,0.044,-0.163,0.14,,,,,0.066,-0.598,0.156,-0.401,0.053,,,,0.456,0.11,,
TMSB4X (UniProt P62328),0.084,,-0.045,,0.043,-0.055,-0.068,0.104,-0.187,-0.191,0.371,0.401,0.102,-0.143,0.063,-0.001,0.056,0.205,,
TJP1 (UniProt G3V1L9),,0.096,0.124,0.119,,,,,-0.021,0.04,-0.004,-0.09,-0.042,-0.079,,-0.215,-0.034,-0.046,0.076,0.241

# Source: the supplement of paper PMC10849652
